Assay results from PubChem BioAssay (NCI).
About 83,000 compounds went through this panel and 20% of them were active in at least one assay; those are over-represented in the sample as a whole.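 For each line, cells grew in 96-well plates with the test compound present at a single concentration for 48 hours.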 The source made the active and inactive calls. How the source made its calls: active means growth percent below 10; inactive means the rest.

Experiments:
Experiment in all cases: NCI-60 one-dose screen, 48 h (100 = growth as untreated, 0 = no growth, -100 = all killed)
Settings in all cases: 10 µM
K-562 leukemia = test system: K-562 leukemia
MDA-MB-231 breast = test system: MDA-MB-231 breast
RXF 393 renal = test system: RXF 393 renal
SF-268 CNS = test system: SF-268 CNS
SF-295 CNS = test system: SF-295 CNS
SF-539 CNS = test system: SF-539 CNS
UACC-257 melanoma = test system: UACC-257 melanoma
M14 melanoma = test system: M14 melanoma
HCT-15 colon = test system: HCT-15 colon
HT29 colon = test system: HT29 colon
SNB-75 CNS = test system: SNB-75 CNS
SNB-19 CNS = test system: SNB-19 CNS
U251 CNS = test system: U251 CNS
PC-3 prostate = test system: PC-3 prostate
SK-MEL-5 melanoma = test system: SK-MEL-5 melanoma
UACC-62 melanoma = test system: UACC-62 melanoma
LOX IMVI melanoma = test system: LOX IMVI melanoma
SK-MEL-28 melanoma = test system: SK-MEL-28 melanoma
SK-MEL-2 melanoma = test system: SK-MEL-2 melanoma
MALME-3M melanoma = test system: MALME-3M melanoma

Measured: growth

COc1cc(C2CC(c3ccc(Nc4ccnc5cc(Cl)ccc45)cc3)=NN2c2ccc(Cl)cc2)cc(OC)c1OC (centres undefined)
inactive: MDA-MB-231 breast 42.6% | RXF 393 renal 60.4% | SF-268 CNS 48.5% | SF-295 CNS 28.8% | SF-539 CNS 59.3% | UACC-257 melanoma 61.3% | M14 melanoma 38.2% | HCT-15 colon 45.4% | HT29 colon 32.6% | SNB-75 CNS 57.2% | SNB-19 CNS 67.9% | U251 CNS 51.9% | PC-3 prostate 36.4% | SK-MEL-5 melanoma 46.8% | UACC-62 melanoma 22.2% | LOX IMVI melanoma 56.3% | SK-MEL-28 melanoma 67.4% | SK-MEL-2 melanoma 55.2%
active: K-562 leukemia 6.22%

O=c1cc(-c2ccccc2)[nH]n1-c1nc2ccccc2[nH]1
inactive: K-562 leukemia 10.1% | MDA-MB-231 breast 73% | RXF 393 renal 52.2% | SF-268 CNS 60.2% | SF-295 CNS 21.6% | SF-539 CNS 47.6% | UACC-257 melanoma 75.6% | M14 melanoma 41.8% | HCT-15 colon 30.7% | HT29 colon 87.1% | SNB-75 CNS 64.4% | SNB-19 CNS 53.1% | U251 CNS 31.7% | PC-3 prostate 56.6% | SK-MEL-5 melanoma 34.1% | UACC-62 melanoma 36.5% | LOX IMVI melanoma 27.8% | SK-MEL-28 melanoma 74.1% | SK-MEL-2 melanoma 68.5%

COc1cc(NC(=O)CSc2nc3ccccc3c(=O)n2CCc2ccccc2)cc(OC)c1OC
active: MDA-MB-231 breast -17% | SF-539 CNS -50% | SNB-75 CNS -26.7% | U251 CNS -12.5% | SK-MEL-5 melanoma -41.9% | SK-MEL-2 melanoma -2.19%
inactive: SF-268 CNS 13.9% | SF-295 CNS 51.6% | UACC-257 melanoma 39.2% | M14 melanoma 41.9% | HCT-15 colon 89% | HT29 colon 15.4% | SNB-19 CNS 27% | PC-3 prostate 41.8% | UACC-62 melanoma 25.3% | LOX IMVI melanoma 30.6% | SK-MEL-28 melanoma 37.5%

CCN(CC)CCOc1nc2ccccc2c2c1-c1ccc(OC)cc1C2=O
active: K-562 leukemia -17.8% | RXF 393 renal 3.35% | SF-268 CNS -6.65% | SF-295 CNS -7.99% | UACC-257 melanoma -18.8% | M14 melanoma -53.3% | SNB-75 CNS 1.69% | U251 CNS -10.8% | PC-3 prostate 7.51% | SK-MEL-5 melanoma -84% | UACC-62 melanoma 8.63% | LOX IMVI melanoma -47.2% | SK-MEL-28 melanoma 4.25% | SK-MEL-2 melanoma -2.62%
inactive: MDA-MB-231 breast 10.7% | SF-539 CNS 29.2% | SNB-19 CNS 24.6%

Nc1ccn(C2CC(O)C(CO)O2)c(=O)n1 (centres undefined)
inactive: K-562 leukemia 99.5% | MDA-MB-231 breast 115% | SF-268 CNS 110% | SF-295 CNS 116% | SF-539 CNS 98.3% | UACC-257 melanoma 113% | M14 melanoma 106% | HCT-15 colon 102% | HT29 colon 110% | SNB-75 CNS 97.5% | SNB-19 CNS 99.7% | U251 CNS 105% | PC-3 prostate 99.4% | SK-MEL-5 melanoma 105% | UACC-62 melanoma 100% | LOX IMVI melanoma 104% | SK-MEL-28 melanoma 120% | SK-MEL-2 melanoma 87.8%

O=c1c2ccccc2nc(SCCN2CCCCC2)n1CCc1ccccc1
inactive: MDA-MB-231 breast 66.5% | SF-268 CNS 101% | SF-295 CNS 87.5% | SF-539 CNS 90.2% | UACC-257 melanoma 95.9% | M14 melanoma 103% | HCT-15 colon 80.7% | HT29 colon 30.1% | SNB-75 CNS 87% | SNB-19 CNS 102% | PC-3 prostate 89.2% | SK-MEL-5 melanoma 76.7% | UACC-62 melanoma 97.8% | LOX IMVI melanoma 81.6% | SK-MEL-28 melanoma 101% | SK-MEL-2 melanoma 102%

Oc1[nH]c2ccc(Cl)cc2c1/C=c1/ccc2c(c1)N=C(c1cccs1)N=2
active: SNB-75 CNS 6.31%
inactive: K-562 leukemia 30.9% | MDA-MB-231 breast 91.2% | RXF 393 renal 49.7% | SF-295 CNS 41.4% | SF-539 CNS 81.3% | UACC-257 melanoma 48.5% | M14 melanoma 77.1% | HCT-15 colon 55.4% | HT29 colon 43.8% | SNB-19 CNS 62% | U251 CNS 61.3% | PC-3 prostate 62.5% | SK-MEL-5 melanoma 52.8% | UACC-62 melanoma 53.6% | LOX IMVI melanoma 42.5% | SK-MEL-28 melanoma 71.1% | SK-MEL-2 melanoma 73.5%

CO/N=C(/C(=O)NC1C(=O)N2C(C(=O)O)=C(COC(N)=O)CSC12)c1ccco1 (centres undefined)
inactive: MALME-3M melanoma 94.3% | MDA-MB-231 breast 107% | SF-268 CNS 124% | SF-295 CNS 105% | SF-539 CNS 100% | UACC-257 melanoma 104% | M14 melanoma 102% | HCT-15 colon 104% | HT29 colon 111% | SNB-75 CNS 91.6% | SNB-19 CNS 95.5% | U251 CNS 107% | PC-3 prostate 101% | SK-MEL-5 melanoma 110% | UACC-62 melanoma 103% | LOX IMVI melanoma 102% | SK-MEL-28 melanoma 114% | SK-MEL-2 melanoma 100%

COc1cccc(C2C3=C(COC3=O)N(CCO)c3cc(OC)ccc32)c1 (centres undefined)
active: MDA-MB-231 breast 8.33% | SF-295 CNS -20.3% | SF-539 CNS -6.71% | M14 melanoma 6.29% | HT29 colon -8.66% | SK-MEL-5 melanoma -3.6%
inactive: K-562 leukemia 17.1% | RXF 393 renal 15.9% | SF-268 CNS 31.6% | HCT-15 colon 11.3% | SNB-75 CNS 27.2% | SNB-19 CNS 33.3% | U251 CNS 12.7% | PC-3 prostate 26.9% | UACC-62 melanoma 14.6% | LOX IMVI melanoma 23.9% | SK-MEL-28 melanoma 56.1%
